In PubChem BioAssay (EPA / NIEHS):
Inconclusive results are not listed. Active and inactive are the calls of the source. How the source made its calls, unless noted: active means hit-call score of the fitted dose curve at least 0.9, where 1 is the maximum; inconclusive means response in the unintended direction; inactive means score below 0.9.

How the values were obtained:
[1] = TOX21_p53_BLA_p2_viability: Viability Assessment in the Tox21 HCT-116 p53 Agonism Beta-lactamase Assay, Phase 2 (AID 2283591);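 further: actives lower the ATP signal meaning cytotoxicity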
Method in brief: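 Cytotoxicity readout: CellTiter-Glo ATP luminescence, 30 min at room temperature, after the beta-lactamase read. Cells were HCT116 exposed 16 h at 37C to compounds pin-transferred at 217-fold dilution from DMSO stocks.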

[2] = target: Cellular tumor antigen p53 (Homo sapiens) (UniProt P04637); experiment: TOX21_p53_BLA_p2_ratio: Tox21 HCT-116 p53 Agonism Beta-lactamase Assay, Ratio, Phase 2 (AID 2283592)
Method in brief: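 First, HCT116 reporter cells settle for 5 h at 37C. Next, DMSO compound solutions are pinned in (217-fold dilution) and left 16 h. Finally, CCF4-AM substrate is loaded 2 h at room temperature and the 460/530 nm ratio read.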

[3] = TOX21_p53_BLA_p3_viability: Viability Assessment in the Tox21 HCT-116 p53 Agonism Beta-lactamase Assay, Phase 3 (AID 2283593);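 further: cells exposed to compound for 16 h before reading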
Method in brief: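 Cellular ATP was quantified by CellTiter-Glo luminescence, read after 30 min at room temperature. Beforehand, HCT116 cells (4000/well) received compound 5 h post-seeding, 217-fold diluted from DMSO, then incubated 16 h at 37C.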

[4] = target: Cellular tumor antigen p53 (Homo sapiens) (UniProt P04637); experiment: TOX21_p53_BLA_p3_ratio: Tox21 HCT-116 p53 Agonism Beta-lactamase Assay, Ratio, Phase 3 (AID 2283596)
Method in brief: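 Cells were seeded at 4000/well, rested 5 h at 37C, then dosed with DMSO compound solutions (217-fold dilution) for 16 h. CCF4-AM substrate was loaded for 2 h at room temperature, and the 460/530 nm emission ratio was fitted for gain of signal versus DMSO.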

[5] = TOX21_p53_BLA_p4_viability: Viability Assessment in the Tox21 HCT-116 p53 Agonism Beta-lactamase Assay, Phase 4 (AID 2283597);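 further: hits lower the luminescence signal meaning cytotoxicity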
Method in brief: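 4000 HCT116 cells per well; 5 h attachment; compounds from DMSO, 217-fold dilution; 16 h at 37C. Then CCF4-AM, 2 h RT, followed by CellTiter-Glo, 30 min RT, luminescence. Decrease = cytotoxicity.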

[6] = target: Cellular tumor antigen p53 (Homo sapiens) (UniProt P04637); experiment: TOX21_p53_BLA_p5_ratio: Tox21 HCT-116 p53 Agonism Beta-lactamase Assay, Ratio, Phase 5 (AID 2283599)
Method in brief: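 Beta-lactamase reporter ratio (blue 460 nm over green 530 nm, 405 nm excitation) after 2 h CCF4-AM loading, in HCT-116 cells exposed 16 h at 37 C to compounds pinned at 217-fold dilution. Increases relative to DMSO baseline scored.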

[7] = TOX21_p53_BLA_p5_viability: Viability Assessment in the Tox21 HCT-116 p53 Agonism Beta-lactamase Assay, Phase 5 (AID 2283600)
Method in brief: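 Decreased CellTiter-Glo luminescence denotes lost viability. Exposure: 16 h at 37C, 5% CO2, with compounds from DMSO stocks diluted 217-fold in wells of 4000 cells.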

[8] = target: Cellular tumor antigen p53 (Homo sapiens) (UniProt P04637); experiment: TOX21_p53_BLA_p4_ratio: Tox21 HCT-116 p53 Agonism Beta-lactamase Assay, Ratio, Phase 4 (AID 2283601)
Method in brief: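 Signal is the blue/green (460nm/530nm) ratio of cleaved versus uncleaved CCF4-AM substrate, read after 2 h substrate loading. Cells were HCT116 carrying the p53-responsive beta-lactamase reporter, dosed 16 h at 37C, 5% CO2; CellTiter-Glo measured in parallel.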

[9] = CCTE_Harrill_HTTr_Viability_MCF7: CCTE's 6-hour Cell Viability Assessment for the High-Throughput Transcriptomics (HTTr) Platform, in MCF-7 cells cultured in DMEM + 10% fetal bovine serum, Harrill Lab (AID 2284010; active means hit-call score of the fitted dose curve at least 0.9, where 1 is the maximum; inactive means score below 0.9)
Method in brief: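 Read-out is propidium iodide gain of signal by high-content imaging, reflecting membrane integrity loss. Measurements are taken 6 h after dosing, eight concentrations per chemical, with DMSO serving as baseline for bidirectional curve fitting.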

[10] = CCTE_Harrill_HTTr_Apoptosis_MCF7: CCTE's 6-hour Apoptosis Assessment for the High-Throughput Transcriptomics (HTTr) Platform, in MCF-7 cells cultured in DMEM + 10% fetal bovine serum, Harrill Lab (AID 2284011; active means hit-call score of the fitted dose curve at least 0.9, where 1 is the maximum; inactive means score below 0.9)
Method in brief: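 MCF-7 cells in DMEM + 10% FBS exposed 6 h to chemicals over an eight-point dilution series. Caspase-3/7 activation imaged by high-content CellEvent Green staining; fitted bidirectionally versus DMSO.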

[11] = target: THRB (gene 7068) (UniProt P10828); experiment: TOX21_TRB_BLA_Antagonist_Followup_ratio: Tox21 Thyroid Hormone Receptor beta Antagonism Beta-lactamase (BLA) Follow-Up Assay, Ratio (AID 2283958)
Method in brief: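 Cells were plated and allowed to attach for 5 h, then dosed with compounds in DMSO at 11 concentrations for 18 h at 37C. Beta-lactamase reporter activity was measured via CCF4-AM FRET as the 460:530 nm ratio.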

[12] = TOX21_TRB_BLA_Antagonist_Followup_viability: Viability Assessment in the Tox21 Thyroid Hormone Receptor beta Antagonism Beta-lactamase (BLA) Follow-Up Assay (AID 2283961)
Method in brief: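 HEK293T cells with GAL4-human TRβ LBD and UAS-bla reporter, 3,000 cells/well in 2% charcoal-stripped FBS medium; 11-point concentrations in triplicate, 18 h at 37C. Viability from ATP by CellTiter-Glo luminescence, 30 min RT, same plates.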

[13] = TOX21_TR_RXR_BLA_Antagonist_Followup_viability: Viability Assessment in the Tox21 Thyroid Hormone Receptor beta Retinoid X Receptor alpha (RXRa) Antagonism Beta-lactamase (BLA) Follow-Up Assay (AID 2283979)
Method in brief: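 Follow-up compounds (11 concentrations, triplicate) were incubated 16 h at 37C/5% CO2 with HEK293T RXRa-bla cells seeded at 2,500/well in charcoal-stripped-serum medium. ATP content by CellTiter-Glo luminescence gave viability; curves fitted in both directions against DMSO.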

Measured: outcome

Sequence of Cellular tumor antigen p53 (Homo sapiens) (P04637 whole entry, looked up): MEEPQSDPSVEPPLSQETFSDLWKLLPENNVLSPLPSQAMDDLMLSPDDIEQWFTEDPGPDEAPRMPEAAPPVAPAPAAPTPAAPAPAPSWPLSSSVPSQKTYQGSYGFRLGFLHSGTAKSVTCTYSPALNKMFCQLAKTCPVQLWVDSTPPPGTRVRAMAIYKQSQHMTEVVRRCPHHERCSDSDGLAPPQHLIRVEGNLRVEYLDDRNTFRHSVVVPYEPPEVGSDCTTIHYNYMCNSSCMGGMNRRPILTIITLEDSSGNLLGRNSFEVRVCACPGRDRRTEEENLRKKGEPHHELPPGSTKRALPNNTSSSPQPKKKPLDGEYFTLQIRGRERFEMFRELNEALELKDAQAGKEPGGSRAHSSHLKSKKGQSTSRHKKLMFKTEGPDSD
Sequence of THRB (gene 7068) (P10828 whole entry, looked up): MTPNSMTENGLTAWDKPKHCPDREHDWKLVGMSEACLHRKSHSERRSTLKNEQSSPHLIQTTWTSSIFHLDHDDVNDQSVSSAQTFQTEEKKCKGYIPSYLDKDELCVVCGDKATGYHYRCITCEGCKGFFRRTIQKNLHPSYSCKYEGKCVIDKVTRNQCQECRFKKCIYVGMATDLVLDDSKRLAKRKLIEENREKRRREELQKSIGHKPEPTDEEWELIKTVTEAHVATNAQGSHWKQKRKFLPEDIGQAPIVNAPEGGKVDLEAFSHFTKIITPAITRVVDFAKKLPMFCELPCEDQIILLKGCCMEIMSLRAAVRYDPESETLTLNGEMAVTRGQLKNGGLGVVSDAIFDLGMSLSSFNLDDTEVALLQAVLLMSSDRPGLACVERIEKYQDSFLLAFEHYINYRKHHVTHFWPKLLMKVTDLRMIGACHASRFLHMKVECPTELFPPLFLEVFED

C1=CCC(c2ccccc2)CC1 (centres undefined)
inactive: [1] | [2] | [3] | [4] | [5] | [6] | [7] | [8] | [9] | [10]

O=C1Cc2cc(CCN3CCN(c4nsc5ccccc45)CC3)c(Cl)cc2N1
inactive: [1] | [2] | [3] | [4] | [5] | [6] | [7] | [8]

CC1(C)Oc2ccc(C#N)cc2[C@@H](N2CCCC2=O)[C@@H]1O
inactive: [1] | [2] | [3] | [4] | [5] | [6] | [8]

CCOC(=O)n1ccn(C)c1=S
inactive: [1] | [2] | [3] | [4] | [5] | [6] | [7] | [8] | [9] | [10]

CCC[C@@]1(CCc2ccccc2)CC(O)=C([C@H](CC)c2cccc(NS(=O)(=O)c3ccc(C(F)(F)F)cn3)c2)C(=O)O1
inactive: [1] | [2] | [3] | [4] | [5] | [6] | [7] | [8] | [11] | [12] | [13]

CCCN(CCC)C(=O)C(CCC(=O)OCCCN1CCN(CCOC(=O)Cc2c(C)n(C(=O)c3ccc(Cl)cc3)c3ccc(OC)cc23)CC1)NC(=O)c1ccccc1 (centres undefined)
inactive: [1] | [2] | [3] | [4] | [5] | [6] | [8]

C[N+]1(C)CCCC(OC(=O)C(O)(c2ccccc2)c2ccccc2)C1 (centres undefined)
inactive: [1] | [2] | [3] | [4] | [5] | [6] | [8]

Clc1cccc(Cl)c1NC1=NCCN1
inactive: [1] | [2] | [3] | [4] | [5] | [6] | [7] | [8] | [9] | [10]

CO[C@@H]1[C@H](OC(=O)/C=C/C=C/C=C/C=C/C(=O)O)CC[C@]2(CO2)[C@H]1[C@@]1(C)O[C@@H]1CC=C(C)C
inactive: [1] | [2] | [3] | [4] | [5] | [6] | [7] | [8] | [9] | [10]

CCCCCCCCCCCCCCCC(=O)OC[C@H](COP(=O)([O-])OCC[N+](C)(C)C)OC(=O)CCCCCCCCCCCCCCC
inactive: [1] | [2] | [3] | [4] | [5] | [6] | [8]

O=C(O)CCc1nc2ccccc2[nH]1
inactive: [1] | [2] | [3] | [4] | [5] | [6] | [8]
